Assay [1] is described as follows: differential killing of epithelial or mesenchymal cells, primary screen, imaging, PC-3E GFP, TEM4-18 mCherry, co-culture (AID 1345086).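 As to all read-outs here: cells exposed to compound for 72 h before imaging.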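 As to red/green cell ratio (normalised): normalised mesenchymal count divided by normalised epithelial count so high means epithelial killing.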 The conditions noted are these: imaging cell counts, at 1 µM; for red/green cell ratio (normalised): actives lie on both sides, counts scaled to control wells, 1 = unselective.
A short description of assay [2]: polyglutamine-triggered caspase-3 activation inhibitors, cell-based (AID 1583). The settings on record: polyglutamine-induced caspase-3 activation, cell assay; stronger effect = higher value;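 tested at 10 µM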.
Assay [3] can be described thus: suppressors of polyQ aggregation in yeast, 75Q-TubU reporter (AID 1593). The settings on record: Yeast 75Q polyglutamine aggregation reporter.
Assay [4] in a line: inhibitors of mitochondrial cytochrome c release, biochemical, purified mitochondria (AID 1603).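 Also: mouse liver mitochondria challenged with calcium chloride; signal normalized to the plate average as 100%.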 The conditions noted are these: stronger effect = lower value.
Assay [5] can be described thus: liver-stage malaria parasite growth inhibition, primary screen, cell-based, HepG2, luciferase luminescence, HepG2 viability (AID 624349; in the data active = parasite load remaining mostly below about 12%, no sharp cut-off; inactive = mostly above about 10%;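 also: 100% = mean of DMSO negative control wells on the same plate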). The settings on record: P. berghei liver stage in HepG2, luciferase luminescence, concentration not given here; parasite load remaining: stronger effect = lower value; viability: measured here: HepG2 viability without parasites.
[6] abbreviates: measured here: epithelial PC-3E GFP cell survival.
[7] abbreviates: measured here: mesenchymal TEM4-18 mCherry cell survival.

Calls of active or inactive are those of the source.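 The calls were made as follows, unless noted: active = compounds killing one labelled cell type while sparing the other, by normalised counts and ratio limits, not self-fluorescent; inactive = the rest.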

In the case of `COc1cc2oc3cc(OC)c(OC)c(CC=C(C)C)c3c(=O)c2c(OC)c1CC=C(C)C`, the red/green cell ratio (normalised) in assay [1] is 0.95 (inactive). The normalised cell number was determined as 1.02 in assay [1] (setting [6]) and 0.97 in assay [1] (setting [7]).

In the case of `C[C@@H]1O[C@@H](O[C@H]2[C@H](Oc3cc(O)c4c(=O)cc(-c5ccc(O)cc5)oc4c3)O[C@H](CO)[C@@H](O)[C@@H]2O)[C@H](O)[C@H](O)[C@H]1O`, in assay [1], the red/green cell ratio (normalised) was 1.02 (inactive). The normalised cell number in assay [1] (setting [6]) was determined as 0.87; in assay [1] (setting [7]), 0.89.

Turning to `COc1ccc2c(c1)O[C@H]1c3ccc(OC)cc3OC[C@@H]21`, in assay [1], the red/green cell ratio (normalised) is 1.06 (inactive). The results for the normalised cell number in assay [1] (setting [6]) and in assay [1] (setting [7]) were 1 and 1.07, respectively.

Take `COc1ccc2oc3ccccc3c(=O)c2c1`: the red/green cell ratio (normalised) in assay [1] was 0.95 (inactive). In addition, the normalised cell number was 1.2 in assay [1] (setting [6]) and 1.14 in assay [1] (setting [7]).

Turning to `COc1cc2oc3cc(OC)c(OC)c(CC=C(C)C)c3c(=O)c2c(O)c1CC=C(C)C`, the red/green cell ratio (normalised) in assay [1] is 0.97 (inactive). Moreover, the normalised cell number stood at 1 in assay [1] (setting [6]) and 0.97 in assay [1] (setting [7]).

With `O=c1cc(-c2ccccc2O)oc2cc(O)ccc12`, the red/green cell ratio (normalised) in assay [1] is 1 (inactive). Further, the normalised cell number in assay [1] (setting [6]) and in assay [1] (setting [7]) was 0.97 each time.

On to `O=c1cccc2ccc(O)c(O)c2c1O`, for which the red/green cell ratio (normalised) in assay [1] was 1.04 (inactive). Further, the figures for the normalised cell number in assay [1] (setting [6]) and in assay [1] (setting [7]) were 0.98 and 1.02, respectively.

Take `O=c1ccn([C@@H]2O[C@H](COP(=O)(O)OP(=O)(O)OP(=O)(O)O)[C@@H](O)[C@H]2O)c(=O)[nH]1`: in assay [2], the inhibition (usually the relative decrease from the control value, in per cent) is -7.02%. Besides, the score in assay [3] stood at 1.5. Moreover, the cytochrome c release ratio in assay [4] was determined as 0.87. The red/green cell ratio (normalised) in assay [1] is 1.18 (inactive). The normalised cell number in assay [1] (setting [6]) came out at 0.94; in assay [1] (setting [7]), 1.1.

Regarding `O=C1C=CC(=O)c2c(O)c(Cl)c(Cl)c(O)c21`, the red/green cell ratio (normalised) in assay [1] was 1 (inactive). In addition, the normalised cell number in assay [1] (setting [6]) and in assay [1] (setting [7]) was 1.04 in each case.

On to `CC(=O)OCC(OC(C)=O)C(OC(C)=O)C(OC(C)=O)C(OC(C)=O)C(COC(C)=O)OC(C)=O` (stereo unspecified), for which, in assay [1], the red/green cell ratio (normalised) is 1.06 (inactive). Also, the results for the normalised cell number in assay [1] (setting [6]) and in assay [1] (setting [7]) were 0.99 and 1.05, respectively.

In the case of `O=C(O)/C=C/C=C/c1ccc2c(c1)OCO2`, in assay [1], the red/green cell ratio (normalised) was 1.14 (inactive). Also, the normalised cell number came out at 0.9 in assay [1] (setting [6]) and 1.03 in assay [1] (setting [7]).

As to `COc1ccc(-c2cc(=O)c3c(OC)c(OC)c(OC)cc3o2)cc1OC`, in assay [1], the red/green cell ratio (normalised) was 1.21 (inactive). Besides, the normalised cell number came to 0.9 in assay [1] (setting [6]) and 1.08 in assay [1] (setting [7]).

Take `CC(=O)O[C@H]1CC[C@@]2(C)C(C[C@@H](OC(C)=O)[C@@]3(C)C4=CC(=O)O[C@@H](c5ccoc5)[C@]4(C)CCC23)C1(C)C` (stereo partly specified): in assay [1], the red/green cell ratio (normalised) is 0.88 (inactive). In addition, the figures for the normalised cell number in assay [1] (setting [6]) and in assay [1] (setting [7]) were 0.93 and 0.82, respectively.

With `CC(=O)Oc1ccc2c(c1C(C)C)CCC1C(C)(C)CCC[C@]21C` (stereo partly specified), the red/green cell ratio (normalised) in assay [1] is 0.8 (inactive). Besides, the figures for the normalised cell number in assay [1] (setting [6]) and in assay [1] (setting [7]) were 1.07 and 0.86, respectively.

For `O=S(=O)(O)c1cc(N=C=S)ccc1/C=C/c1ccc(N=C=S)cc1S(=O)(=O)O`, in assay [1], the red/green cell ratio (normalised) is 0.86 (inactive). Besides, the normalised cell number in assay [1] (setting [6]) worked out at 1.29; in assay [1] (setting [7]) it was 1.11.

With `Cc1c(S(=O)(=O)O)oc2c1C(=O)C(=O)c1c-2ccc2c1CCCC2(C)C`, the red/green cell ratio (normalised) in assay [1] was 0.95 (inactive). For the same compound, the normalised cell number in assay [1] (setting [6]) was found to be 1.24; in assay [1] (setting [7]) it was 1.18.

For `O=C(O)c1ccc2c(c1)OCO2`, in assay [1], the red/green cell ratio (normalised) is 1.05 (inactive). For the same compound, the normalised cell number in assay [1] (setting [6]) was determined as 1; in assay [1] (setting [7]), 1.05.

In the case of `O=C(/C=C/c1ccc(O)cc1)c1ccccc1O`, in assay [1], the red/green cell ratio (normalised) was 0.93 (inactive). The values for the normalised cell number in assay [1] (setting [6]) and in assay [1] (setting [7]) were 1.02 and 0.94, respectively.

Regarding `COc1cc(OC)c2c(=O)c(O)c(-c3ccc(OC)c(OC)c3)oc2c1`, the red/green cell ratio (normalised) in assay [1] was 0.83 (inactive). Besides, the normalised cell number in assay [1] (setting [6]) came out at 1.23; in assay [1] (setting [7]), 1.02.

Turning to `CC(C)Oc1ccc2c(=O)cc(-c3ccccc3)oc2c1`, the inhibition in assay [2] is 19.6%. The same compound yielded a score in assay [3] of 0.68. For the same compound, in assay [4], the cytochrome c release ratio was 0.9. In assay [1], the red/green cell ratio (normalised) is 0.86 (inactive). Further, the normalised cell number in assay [1] (setting [6]) came out at 1.15; in assay [1] (setting [7]), 0.99.

As for `C[C@@H]1O[C@@H](OC[C@H]2OC(Oc3c(-c4ccc(OCCO)c(OCCO)c4)oc4cc(OCCO)cc(O)c4c3=O)[C@H](O)[C@@H](O)[C@@H]2O)[C@H](O)[C@H](O)[C@H]1O` (stereo partly specified), in assay [5], the parasite load remaining was 141% (inactive) and the viability (usually a read-out of living cells in per cent, often relative to untreated cells) worked out at 89.1%. Besides, the red/green cell ratio (normalised) in assay [1] is 0.94 (inactive). The normalised cell number in assay [1] (setting [6]) was determined as 1.03. Moreover, the normalised cell number in assay [1] (setting [7]) amounted to 0.96.

(Values after PubChem BioAssay.)
